Assay [1] deals with T1, Serine/threonine-protein kinase TBK1 (Homo sapiens) (UniProt Q9UHD2).
T1 sequence (whole entry): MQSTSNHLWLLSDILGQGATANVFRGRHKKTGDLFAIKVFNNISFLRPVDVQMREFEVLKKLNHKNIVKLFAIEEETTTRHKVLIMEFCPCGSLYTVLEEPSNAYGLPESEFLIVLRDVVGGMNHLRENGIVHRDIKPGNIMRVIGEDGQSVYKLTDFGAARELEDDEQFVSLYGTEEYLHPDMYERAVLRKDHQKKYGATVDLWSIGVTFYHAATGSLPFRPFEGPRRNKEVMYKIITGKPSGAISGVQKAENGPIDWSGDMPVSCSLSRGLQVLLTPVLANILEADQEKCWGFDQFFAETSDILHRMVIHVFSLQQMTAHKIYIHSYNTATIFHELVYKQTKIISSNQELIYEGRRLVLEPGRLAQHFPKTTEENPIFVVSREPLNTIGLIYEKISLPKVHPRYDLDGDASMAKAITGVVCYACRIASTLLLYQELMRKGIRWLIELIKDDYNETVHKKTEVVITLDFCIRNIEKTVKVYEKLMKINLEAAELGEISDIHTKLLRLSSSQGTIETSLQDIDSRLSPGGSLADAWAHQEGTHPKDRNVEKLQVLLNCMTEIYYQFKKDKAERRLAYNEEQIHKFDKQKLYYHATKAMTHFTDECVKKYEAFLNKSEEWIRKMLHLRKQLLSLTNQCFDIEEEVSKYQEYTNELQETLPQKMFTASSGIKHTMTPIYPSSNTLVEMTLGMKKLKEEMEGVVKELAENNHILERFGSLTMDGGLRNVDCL
The note with it: at 10 µM.

Assay [2] has as its target T2, TGF-beta receptor type-1 (Homo sapiens) (UniProt P36897).
T2 sequence (whole entry): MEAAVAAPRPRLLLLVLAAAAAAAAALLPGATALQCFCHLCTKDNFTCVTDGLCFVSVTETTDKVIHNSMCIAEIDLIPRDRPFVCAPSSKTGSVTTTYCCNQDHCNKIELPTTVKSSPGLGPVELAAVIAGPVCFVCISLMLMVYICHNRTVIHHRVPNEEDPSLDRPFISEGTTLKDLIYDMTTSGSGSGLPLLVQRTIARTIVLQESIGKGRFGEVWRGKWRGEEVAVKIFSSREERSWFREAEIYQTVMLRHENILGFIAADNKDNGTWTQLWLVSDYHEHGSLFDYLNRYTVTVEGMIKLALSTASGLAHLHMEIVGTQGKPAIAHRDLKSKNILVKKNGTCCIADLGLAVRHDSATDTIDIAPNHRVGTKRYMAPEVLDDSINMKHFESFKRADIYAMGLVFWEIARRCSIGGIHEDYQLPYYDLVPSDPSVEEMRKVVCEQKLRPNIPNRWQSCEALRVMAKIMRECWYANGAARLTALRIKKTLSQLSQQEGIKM
The conditions noted are these: at 1 µM.

For assay [3], the target named is T2, TGF-beta receptor type-1 (Homo sapiens). The conditions noted are these: at 10 µM.
Assay [4] has as its target Insulin-like growth factor 1 receptor (Homo sapiens) (UniProt P08069). The note with it: at 1 µM.
For assay [5] the target is unchanged. The conditions noted are these: at 10 µM.
The target in assay [6] is T3, Inhibitor of nuclear factor kappa-B kinase subunit alpha (Homo sapiens) (UniProt O15111).
T3 sequence (whole entry): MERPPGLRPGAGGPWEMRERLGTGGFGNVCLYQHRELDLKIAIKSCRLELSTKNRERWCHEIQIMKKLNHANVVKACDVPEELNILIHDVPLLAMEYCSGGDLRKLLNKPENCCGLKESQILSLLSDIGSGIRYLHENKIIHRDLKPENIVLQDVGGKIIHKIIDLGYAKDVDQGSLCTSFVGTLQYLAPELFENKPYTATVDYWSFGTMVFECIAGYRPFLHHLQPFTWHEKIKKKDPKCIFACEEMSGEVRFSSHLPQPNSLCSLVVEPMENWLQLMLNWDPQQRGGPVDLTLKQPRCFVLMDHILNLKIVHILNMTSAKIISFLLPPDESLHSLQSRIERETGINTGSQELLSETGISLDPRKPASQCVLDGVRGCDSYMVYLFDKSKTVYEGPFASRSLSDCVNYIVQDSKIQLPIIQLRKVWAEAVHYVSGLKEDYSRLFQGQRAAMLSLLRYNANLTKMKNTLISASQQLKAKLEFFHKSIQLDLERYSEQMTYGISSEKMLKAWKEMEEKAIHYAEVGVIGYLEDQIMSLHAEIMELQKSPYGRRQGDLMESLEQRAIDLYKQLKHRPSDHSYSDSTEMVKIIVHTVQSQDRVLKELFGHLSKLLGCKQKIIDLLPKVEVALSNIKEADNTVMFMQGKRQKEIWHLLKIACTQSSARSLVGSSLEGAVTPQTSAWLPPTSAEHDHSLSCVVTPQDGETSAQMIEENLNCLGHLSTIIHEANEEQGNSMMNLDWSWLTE
The note with it: at 1 µM.

Assay [7] concerns the target T3, Inhibitor of nuclear factor kappa-B kinase subunit alpha (Homo sapiens). The note with it: at 10 µM.
Assay [8] deals with T4, Inhibitor of nuclear factor kappa-B kinase subunit beta (Homo sapiens) (UniProt O14920).
T4 sequence (whole entry): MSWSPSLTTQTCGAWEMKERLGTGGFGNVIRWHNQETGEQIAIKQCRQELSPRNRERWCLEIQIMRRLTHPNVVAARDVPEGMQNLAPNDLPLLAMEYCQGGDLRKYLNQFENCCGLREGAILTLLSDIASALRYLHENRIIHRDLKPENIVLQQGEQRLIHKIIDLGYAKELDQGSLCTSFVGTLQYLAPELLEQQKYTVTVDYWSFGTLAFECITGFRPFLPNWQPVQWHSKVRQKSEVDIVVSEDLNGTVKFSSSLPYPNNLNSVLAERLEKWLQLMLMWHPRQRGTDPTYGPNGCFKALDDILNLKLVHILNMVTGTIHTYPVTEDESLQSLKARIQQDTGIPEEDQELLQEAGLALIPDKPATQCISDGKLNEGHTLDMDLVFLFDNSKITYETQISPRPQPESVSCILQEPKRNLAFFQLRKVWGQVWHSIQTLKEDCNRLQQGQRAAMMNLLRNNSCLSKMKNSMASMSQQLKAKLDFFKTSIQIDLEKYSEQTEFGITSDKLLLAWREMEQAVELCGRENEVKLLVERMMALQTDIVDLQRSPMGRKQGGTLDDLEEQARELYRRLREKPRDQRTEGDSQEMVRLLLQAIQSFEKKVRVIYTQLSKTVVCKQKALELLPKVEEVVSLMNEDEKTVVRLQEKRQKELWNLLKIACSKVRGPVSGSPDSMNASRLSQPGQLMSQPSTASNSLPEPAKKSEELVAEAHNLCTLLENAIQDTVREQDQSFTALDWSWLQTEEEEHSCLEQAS
The conditions noted are these: at 1 µM.

Assay [9] concerns the target T4, Inhibitor of nuclear factor kappa-B kinase subunit beta (Homo sapiens). The note with it: at 10 µM.
The target of assay [10] is Insulin receptor (Homo sapiens) (UniProt P06213). The conditions noted are these: at 1 µM.
Insulin receptor (Homo sapiens), sequence (P06213 28-758 limits assumed): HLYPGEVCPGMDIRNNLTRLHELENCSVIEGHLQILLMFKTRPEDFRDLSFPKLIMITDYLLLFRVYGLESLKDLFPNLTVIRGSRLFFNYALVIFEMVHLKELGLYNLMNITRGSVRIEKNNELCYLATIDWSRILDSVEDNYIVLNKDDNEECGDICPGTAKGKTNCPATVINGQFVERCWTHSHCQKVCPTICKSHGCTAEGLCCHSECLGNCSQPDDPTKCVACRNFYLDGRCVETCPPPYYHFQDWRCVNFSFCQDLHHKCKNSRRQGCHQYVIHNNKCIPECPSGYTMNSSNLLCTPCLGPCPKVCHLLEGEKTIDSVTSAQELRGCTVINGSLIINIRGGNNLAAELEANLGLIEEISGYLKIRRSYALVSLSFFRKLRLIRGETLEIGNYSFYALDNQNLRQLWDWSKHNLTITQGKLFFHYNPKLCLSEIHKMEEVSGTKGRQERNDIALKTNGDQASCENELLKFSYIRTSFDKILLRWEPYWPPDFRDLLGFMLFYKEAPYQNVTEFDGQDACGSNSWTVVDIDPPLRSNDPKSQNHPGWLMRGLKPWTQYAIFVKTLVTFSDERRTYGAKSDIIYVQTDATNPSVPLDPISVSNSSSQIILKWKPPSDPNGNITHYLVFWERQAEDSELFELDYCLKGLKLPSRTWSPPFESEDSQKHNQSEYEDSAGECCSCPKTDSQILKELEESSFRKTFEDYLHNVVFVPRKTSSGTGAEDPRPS
Insulin receptor (Homo sapiens), sequence (P06213 763-1382 limits assumed): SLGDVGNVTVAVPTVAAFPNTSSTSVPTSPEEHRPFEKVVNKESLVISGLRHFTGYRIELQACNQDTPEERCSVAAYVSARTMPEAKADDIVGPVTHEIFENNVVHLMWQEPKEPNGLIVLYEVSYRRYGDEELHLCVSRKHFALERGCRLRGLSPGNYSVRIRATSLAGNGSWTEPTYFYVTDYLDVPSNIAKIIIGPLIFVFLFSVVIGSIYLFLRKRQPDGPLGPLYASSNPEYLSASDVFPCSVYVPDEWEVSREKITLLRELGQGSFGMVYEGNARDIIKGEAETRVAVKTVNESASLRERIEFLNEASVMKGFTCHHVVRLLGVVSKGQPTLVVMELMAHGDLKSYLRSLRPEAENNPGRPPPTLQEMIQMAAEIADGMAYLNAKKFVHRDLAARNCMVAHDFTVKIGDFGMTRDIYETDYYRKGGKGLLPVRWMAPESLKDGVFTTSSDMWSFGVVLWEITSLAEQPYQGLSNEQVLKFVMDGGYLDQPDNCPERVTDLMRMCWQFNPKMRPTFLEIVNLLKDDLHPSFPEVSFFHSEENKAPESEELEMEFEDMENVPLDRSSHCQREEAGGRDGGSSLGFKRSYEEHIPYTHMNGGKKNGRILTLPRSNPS

This note sets out measurements from ChEMBL document CHEMBL2218924, “A broad activity screen in support of a chemogenomic map for kinase signalling research and drug discovery” (Biochem J, 2013).

As a reminder, the residual activity is the signal under treatment as a percentage of the control signal.

Insulin-like growth factor 1 receptor (Homo sapiens), sequence (P08069 31-736 limits assumed): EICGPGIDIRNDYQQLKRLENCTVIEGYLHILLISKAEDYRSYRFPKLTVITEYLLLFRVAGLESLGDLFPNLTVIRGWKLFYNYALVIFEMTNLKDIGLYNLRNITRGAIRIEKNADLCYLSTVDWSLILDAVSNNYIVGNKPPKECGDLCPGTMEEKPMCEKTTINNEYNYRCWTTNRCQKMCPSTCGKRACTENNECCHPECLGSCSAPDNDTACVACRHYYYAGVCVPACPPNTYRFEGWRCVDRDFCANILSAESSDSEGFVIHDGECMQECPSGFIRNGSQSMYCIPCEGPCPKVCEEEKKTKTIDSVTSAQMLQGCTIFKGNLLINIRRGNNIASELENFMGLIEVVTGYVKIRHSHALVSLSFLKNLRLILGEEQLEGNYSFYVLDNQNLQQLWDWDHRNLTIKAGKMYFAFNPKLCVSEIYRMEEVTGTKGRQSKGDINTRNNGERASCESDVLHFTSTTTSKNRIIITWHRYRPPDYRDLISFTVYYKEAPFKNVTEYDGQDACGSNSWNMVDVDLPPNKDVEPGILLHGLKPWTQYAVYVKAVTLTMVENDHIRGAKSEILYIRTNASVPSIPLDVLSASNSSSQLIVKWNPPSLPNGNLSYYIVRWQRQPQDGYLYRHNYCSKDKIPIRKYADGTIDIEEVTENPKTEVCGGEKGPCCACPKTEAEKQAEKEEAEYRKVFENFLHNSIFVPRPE
Insulin-like growth factor 1 receptor (Homo sapiens), sequence (P08069 741-1367 limits assumed): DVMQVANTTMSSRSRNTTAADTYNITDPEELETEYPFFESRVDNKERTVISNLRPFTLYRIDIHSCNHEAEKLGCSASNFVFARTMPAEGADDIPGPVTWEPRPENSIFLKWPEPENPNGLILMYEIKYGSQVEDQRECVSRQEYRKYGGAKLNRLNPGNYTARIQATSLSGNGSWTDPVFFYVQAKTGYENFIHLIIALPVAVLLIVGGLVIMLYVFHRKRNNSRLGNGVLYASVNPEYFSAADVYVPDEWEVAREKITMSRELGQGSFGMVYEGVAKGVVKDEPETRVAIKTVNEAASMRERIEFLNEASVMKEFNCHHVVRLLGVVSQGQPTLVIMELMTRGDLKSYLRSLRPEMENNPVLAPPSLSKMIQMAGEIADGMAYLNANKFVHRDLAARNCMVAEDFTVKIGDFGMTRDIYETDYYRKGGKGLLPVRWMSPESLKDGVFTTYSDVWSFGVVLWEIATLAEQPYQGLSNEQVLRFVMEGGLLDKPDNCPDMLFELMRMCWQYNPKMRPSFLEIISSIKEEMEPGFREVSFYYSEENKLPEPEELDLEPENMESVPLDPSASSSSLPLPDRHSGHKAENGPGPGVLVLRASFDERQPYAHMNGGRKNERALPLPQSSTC

With `Oc1ccc(-c2nc(-c3ccc(F)cc3)c(-c3ccncc3)[nH]2)cc1`, the residual activity in assay [1] amounted to 85%; in assay [2] it was 100%; in [3] it was 40%; in [4], 122%; in assay [5], 123%; in assay [6], 90%. The residual activity stood at 59% in [7], 120% in [8], 91% in assay [9] and 136% in assay [10].
